# Screening results (PubChem BioAssay)
# FMDV antiviral: blocks foot and mouth disease virus; FMDV antiviral cell-based qHTS; Potency, µM (top dose mostly 57.9 µM), without a hit: at the highest dose activity change, negative = inhibition, actives largely listed as inhibitors; 410,000 compounds, 1.2% hits; calls by dose curve; tested in HEK293T cells; further: read-out not given here; nearly all actives have a fitted effect of over 45% in size
# Sm TGR inh: S. mansoni TGR enzyme inhibition; purified TGR, DTNB reduction, TNB absorbance 405 nm; 360,000 compounds, 3% hits; AID 485364; Potency, µM (titrated, usually from 114 µM), for the others: at the top dose activity change, negative = inhibition, usual class: inhibitors; Q962Y6; active means well fitted inhibition curve with a large enough effect; inconclusive means small, poorly fitted or top-dose-only effect; inactive means no such curve, though single readings can be large or run the other way; further: nearly all actives have a fitted effect of over 60% in size
#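 TGR 20 nM + NADPH 100 uM (dispensed conc.), cpd preinc 15 min RT; start with NADPH (500 uM addition) then DTNB (15 mM addition). Kinetic TNB absorbance, 405 nm filter. Four-parameter Hill fit across titration.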
# MARV entry inh: Marburg virus entry inhibition | 300,000 compounds, 1.8% hits | Potency, µM (doses to about 37.8 µM), for the others: at the highest dose activity change, negative = inhibition, hits mostly inhibitors | Marburg virus pseudotyped entry inhibition, cell reporter | AID 540276; calls by dose curve; tested in HEK293 cells
# LASV entry inh: inhibitors of Lassa virus binding or cell entry. Lassa virus pseudotype entry inhibition, cell reporter. Potency, µM (highest dose often 37.9 µM), without a hit: at the highest dose activity change, negative = inhibition, most hits filed as inhibitors. 300,000 compounds, 1.2% hits. AID 540256; calls by dose curve; tested in HEK293 cells; further: nearly all actives have a fitted effect of over 50% in size
# Vaccinia mCherry: inhibitors of vaccinia virus infection (mCherry reporter signal); Vaccinia virus mCherry reporter infection, fluorescence; Potency, µM (highest dose often 36.5 µM), without a hit: top-dose activity change, negative = inhibition, actives largely listed as inhibitors; 310,000 compounds, 0.63% hits; calls by dose curve; tested in A549 cells; further: nearly all actives have a fitted effect of over 35% in size
# VACV Venus inh: vaccinia inhibition (Venus reporter). Potency, µM (series often up to 36.5 µM), without a hit: top-dose activity change, negative = inhibition, most hits filed as inhibitors. Vaccinia virus Venus reporter expression, fluorescence. 330,000 compounds, 0.46% hits; calls by dose curve; tested in A549 cells; further: nearly all actives have a fitted effect of over 30% in size
# Numbers without * were called inactive; i = inactive; ? = inconclusive; . = not tested or not shown; [ ] = dose if it differs, or a comment. A selection: hits, their analogues and other compounds. The true share with any hit is near 5.4%. On the % scale 0 is the no-effect control and ±100 the full control effect; potency means the concentration at half of the fitted maximal effect.
SMILES,FMDV antiviral,Sm TGR inh,MARV entry inh,LASV entry inh,Vaccinia mCherry,VACV Venus inh
COc1cccc([C@H]2/C(=C(\O)c3ccc4c(c3)OCCO4)C(=O)C(=O)N2CCN(C)C)c1,.,.,-10.5%,.,.,.
Cc1ccccc1N=Nc1ccc(O)c2ncccc12,0.0%,-1.6%,5.62µM*,?,3.55µM*,?
CC(C)C(=O)c1cc2c(cc1NC(=O)c1ccccc1F)OCCO2,-17.3%,9.0%,.,?,-9.0%,-14.2%
COc1ccc(C(=O)Nc2cccc(-c3nnc(-c4ccco4)o3)c2)cc1,35.5µM*,-7.7%,?,-16.8%,?,?
COc1cc(/C=C/c2ccc3cccc(O)c3n2)cc(Cl)c1OC,-9.9%,-22.5%,4.47µM*,?,?,11.8%
CC(=O)OCCNc1cc(SCc2ccco2)c2nonc2c1[N+](=O)[O-],31.6µM*,20.8%,?,0.0%,?,?
COc1ccc2c(c1)OC(C)CN(CC(=O)NCc1cn[nH]c1-c1ccc(F)cc1)C2 (configuration not stated),-9.1%,.,.,.,-7.6%,8.4%
C=CCOC(=O)C1=C[C@@H](c2ccc3c(c2)OCO3)C[C@@H](OCc2ccc(CO)cc2)O1,5.4%,39.8µM*,.,.,?,-10.8%
Cc1c(Cl)cnc(NC(=O)COC(=O)/C=C/c2ccco2)c1Cl,-9.3%,10µM*,10.8%,2.0%,i,-1.4%
Cc1ccc(C(C(=O)NCc2ccco2)N(CCc2ccccc2)C(=O)Cn2nnc3ccccc32)o1 (configuration not stated),-3.5%,-22.8%,?,?,.,-21.2%
O=C1/C(=N\S(=O)(=O)c2cccs2)C([n+]2ccccc2)=C([O-])c2ccccc21,25.1µM*,-19.4%,.,.,.,.
CCOc1cc(/C=C/C(=O)NCCc2ccc(S(N)(=O)=O)cc2)ccc1OCC(C)C,?,0.9%,.,.,.,.
O=C(NCc1ccco1)c1sc2cc(Cl)ccc2c1Cl,.,39.8µM*,28.9%,?,-6.9%,-17.1%
Cn1cnc([N+](=O)[O-])c1Sc1nnc(-c2cccnc2)n1C,?,0.447µM*,.,.,i,-12.3%
Cc1ccc(-c2ccccc2NC(=O)C2C3C=CC(C3)C2C(=O)O)o1 (configuration not stated),8.5%,35.5µM*,?,-0.2%,-10.5%,-7.7%
Cc1cc(Cl)ccc1OCC(=O)O[C@@H](C)C(=O)N(C)C,.,.,3.6%,.,.,.
CC(Sc1ncnc2sccc12)C(=O)Nc1ccc(S(=O)(=O)N2CCOCC2)cc1 (configuration not stated),?,.,15.0%,0.3%,15.8µM*,?
COc1ccc(OC)c(N=c2ssnc2Cl)c1,-0.7%,56.2µM*,11.2%,-2.7%,-10.8%,-7.0%
COc1ccc(N2CCN(CCCNC(=O)c3nnc(Cc4ccc(F)cc4)o3)CC2)cc1,-21.7%,-10.2%,.,?,i,-7.8%
C/C(=N\NC(=O)c1ccccc1)c1ccccc1F,32.3%,-0.6%,?,15.0%[46.1 µM],i,-9.2%
CCN1C(=NCc2ccc(OC)cc2)NC(c2cccc(F)c2)C(C(=O)OC)=C1C (configuration not stated),.,.,2.4%[14.2 µM],.,.,.
Cc1ccccc1OCC(=O)NCC(=O)OCc1cccc2ccccc12,.,.,.,.,31.7%,-10.5%
Cc1cc(=O)c2cc(C(=O)Nc3ccc(F)cc3)ccc2[nH]1,-7.2%,-5.3%,5.2%[46.1 µM],7.3%[46.1 µM],-4.8%,-10.0%
Cc1c2cnn(CC(=O)N3CCCCC3)c(=O)c2c(C)n1Cc1ccc(Cl)cc1,-24.9%,-9.7%,-0.7%[46.1 µM],?,-14.8%,-19.2%
CCOC(=O)[C@@](O)(C1C(=O)CC(C)(C)CC1=O)C(F)(F)F,.,.,15.4%[46.1 µM],.,.,.
SMILES,FMDV antiviral,Sm TGR inh,MARV entry inh,LASV entry inh,Vaccinia mCherry,VACV Venus inh
Cc1ccc(Cn2ccsc2=NC(=O)CCl)cc1,?,14.1µM*,.,.,.,.
Fc1ccccc1-c1nc(-c2ccccc2)oc1NCc1ccccc1,.,.,0.7%[14.2 µM],.,.,.
O=[N+]([O-])c1cc(-c2nc(-c3ccccc3)no2)ccc1N1CCCCC1,-15.4%,4.9%,3.5%[46.1 µM],2.6%[46.1 µM],-4.7%,-5.4%
O=C1Cc2c([nH]c3ccc([N+](=O)[O-])cc23)-c2ccccc2N1,50.2%,.,-14.8%,-7.4%[46.1 µM],1.26µM*,?
CC(C)(C)OC1NS(=O)(=O)OCC1NCOC(Cl)(Cl)Cl (configuration not stated),-9.1%,0.447µM*,.,.,i,-8.1%
COc1cccc(NC(=O)C2Cc3ccccc3CN2C(=O)c2ccco2)c1 (configuration not stated),24.5%,35.5µM*,?,10.0%[46.1 µM],-22.6%,3.8%
COC(=O)c1c(C)oc2ccc(N(C(=O)c3ccncc3)S(=O)(=O)c3ccc(C)cc3)cc12,-18.1%,26.8%,3.16µM*,-17.9%,10µM*,?
Cc1cccc(NC(=O)c2ccc(-n3cccn3)c([N+](=O)[O-])c2)c1,-13.3%,39.8µM*,16.5%,19.0%,-15.0%[1.46 µM],-10.8%
O=C(c1ccc(CS(=O)c2ccccc2Cl)o1)N1CCOCC1 (configuration not stated),7.1%,31.6µM*,.,.,-14.4%[7.34 µM],-4.1%[7.34 µM]
CCc1cccc(CC)c1NC(=O)/C(C#N)=C/c1ccccc1C(F)(F)F,25.1µM*,-14.1%,?,?,-17.9%,?
O=[N+]([O-])c1ccc(O)c(C2=NNC(c3ccccc3F)C2)c1 (configuration not stated),?,5.01µM*,?,?,?,11.2µM*
CC(C)c1ccc(C(C(=O)NC2CCCCC2)N(C(=O)c2csnn2)C2CC2)cc1 (configuration not stated),5.8%,-8.0%,6.31µM*,-1.3%[46.1 µM],-1.5%,-16.9%
O=C(Nc1ccc(N2CCN(C(=O)c3ccco3)CC2)c(Cl)c1)c1c(F)c(F)c(F)c(F)c1F,28.2µM*,-15.4%,?,?,-9.4%,2.8%
CCSc1nc(N)c(C#N)c(-c2ccco2)c1C#N,-15.9%,-13.9%,-28.9%,15.8%,.,-17.1%
CSc1nc(SCC(=O)NC(c2ccccc2)c2ccccc2)c2c3c(sc2n1)CN(C)CC3,-1.1%,-5.2%,9.2µM*,?,.,.
CCOc1ccc(-c2c(C)nn3c(C)c(C(=O)Nc4cccc(Cl)c4C)cnc23)cc1OCC,?,38.0%,.,21.8%[46.1 µM],6.5%,-0.1%
O=C(COc1ccccc1Cl)N(Cc1ccco1)Cc1ccco1,-15.5%,2.7%,0.7%[46.1 µM],14.0%[46.1 µM],1.9%,-7.7%
Cn1nc(C(C)(C)C)cc1C(=O)O,-3.5%,-5.6%[57.1 µM],6.0%,2.1%,.,.
CCCc1cc2c(=O)c(-c3nc4ccccc4s3)c(COCC(=O)O)oc2cc1O,10.4%,39.8µM*,24.4%[46.1 µM],20.0%[46.1 µM],-6.2%,2.3%
CCOC(=O)[C@@H](CC(=O)O)N1CCCCC1,.,.,1.7%,.,.,.
Clc1ccc(N2CCN(c3ncnc4c3nc3n4CCCC3)CC2)cc1,?,0.7%,.,-17.7%[46.1 µM],?,-29.2%[7.34 µM]
COc1ccccc1NC(=O)c1c(NCc2sccc2C)sc2c1CCCCC2,24.6%,11.2µM*,.,-2.2%[46.1 µM],-10.9%[7.34 µM],3.1%[7.34 µM]
COC(=O)CSc1nc(-c2ccccc2)cc(-c2ccco2)c1C#N,-4.8%,31.6µM*,?,-4.2%,.,.
